A selection: hits, their analogues and other compounds. The true share with any hit is near 3.8%.
HSF-1 act: increases HSF-1 driven luciferase reporter signal | AID 504408 | activation, % at 9 µM | 1.7% of 300,000 active | NIH3T3-HGL HSF-1 luciferase reporter, MG132, 8 h; 100% = twice DMSO control signal;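 active means mean replicate activation of at least 50% with a set share of replicates each reaching 50%; inconclusive means only one of those two conditions met; inactive means mean below 50% and too few replicates reaching it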;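 further: 0% = median of the neutral control wells and 100% = twice that signal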
Wnt act: Wnt/beta-catenin pathway activation. Wnt/beta-catenin reporter cell assay, activator, plate reader. 1.2% of 300,000 active. AID 743398. activation, % at 9.35 µM; in the data active means activation above about 30%, passing the limit was not always enough; inconclusive means no clear call, values can overlap the other calls;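 further: 0% = neutral control wells and 100% = positive control wells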
esBAF inh: inhibitors of esBAF chromatin remodeling in mouse ES cells | 2% of 350,000 active | reporter increase, % at 12.5 µM | Bmi1-luciferase knock-in reporter, 24 h; 100% = twice the neutral-well signal; in the data active means activation above about 40%; inconclusive means no clear call, values can overlap the other calls;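 further: 0% = median of the plate's neutral control wells and 100% = double that signal; a rise in the Bmi1 reporter signal indicates esBAF inhibition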
MITF act: activators of MITF-driven TRPM1 promoter activity in SK-MEL-5 cells; SK-MEL-5 TRPM1-promoter luciferase, 24 h; % of positive control, neutral wells = 0; activation, % at 12.5 µM; 0.75% of 300,000 active;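 active means mean activation of at least 80% with every replicate also reaching 80%; inconclusive means mean reaches 80% but some replicate falls short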;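 further: 0% = neutral control wells and 100% = parthenolide positive control wells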
HSF1 inhib: HSF1 inhibition | AID 2098 | 0.77% of 300,000 active | activity change, negative = inhibition, % at 7.5 µM (by protocol) | NIH3T3-HGL HSE-luciferase, MG132-induced, luminescence 8 h; stronger effect = lower value;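 active means more than half of replicate wells show activity change below -50%, luminescence cut by over half; inconclusive means some wells, but at most half, below -50%; inactive means no replicate well below -50%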;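 further: luciferase reports HSF-1 transcriptional activity via heat shock element; 0% = median of DMSO wells and -100% = zero luminescence signal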
An asterisk follows results filed as active; u = inconclusive; x = not tested or not shown.

SMILES	HSF-1 act	Wnt act	esBAF inh	MITF act	HSF1 inhib
Clc1ccc(SCCCCN2CCOCC2)cc1	-14	-3	-6	0	3
O=C(N[C@@H](Cc1ccccc1)C(=O)NC1CCCCCC1)c1ccco1	22	x	45*	u	-5
COc1ccc(CNC(=O)C[C@H]2C=C[C@@H](NC(=O)Nc3ccc4c(c3)OCO4)[C@H](CO)O2)cc1	x	x	-2	x	x
C[C@@H]1CN([C@H](C)CO)C(=O)c2cccc(NS(=O)(=O)c3cn(C)cn3)c2O[C@@H]1CN(C)S(=O)(=O)c1cccs1	x	x	2	x	x
CCOc1ccc2nc(N3CCC(C(=O)N4CCN(C(=O)c5ccco5)CC4)CC3)sc2c1	16	x	24	12	0
Cc1c(/C=N/Nc2ccc(C(=O)O)cc2)c2ccccc2n1C	-65	2	67*	90*	-65*
Nc1cccn2c(-c3ccc(Cl)c(Cl)c3)cnc12	70*	-1	x	23	23
COc1ccc(CN(C)C[C@@H]2Oc3c(NC(=O)c4cc(C)nn4C)cccc3C(=O)N([C@H](C)CO)C[C@H]2C)cc1	x	x	1	x	x
CSc1nsc(SCC(=O)Nc2ccc(OC(C)=O)cc2)n1	7	41*	x	89*	9
CN(C)CC(CCC(CN(C)C)C(=O)c1ccccc1)C(=O)c1ccccc1 (stereo unspecified)	-63	x	x	-97	-69*
C[C@H]1CN([C@@H](C)CO)S(=O)(=O)c2ccc(-c3cccc(F)c3)cc2O[C@@H]1CN(C)S(=O)(=O)c1ccccc1	x	x	5	x	x
NC(N)=Nc1nc(C2COc3ccccc3O2)cs1 (stereo unspecified)	44	53*	x	51	9
COc1ccc(-c2cc(C(=O)Nc3ccccc3F)on2)cc1	54*	11	x	95*	35
COc1ccc(Nc2ncnc3sc(-c4ccccc4)cc23)cc1	-78	x	6	-2	-71*
CCOC(=O)C(C)(C)N(Cc1ccc(C)cc1)S(=O)(=O)c1ccc(Cl)c([N+](=O)[O-])c1	u	-15	x	-90	40
O=C(COc1ccc(Cl)cc1Cl)NC(=O)N1CCCCC1	26	x	59*	95*	18
Cc1cc(C(=O)NNC(=O)c2cccs2)nn1C(C)(C)C	-7	2	x	10	3
COc1ccc(-c2nc(-c3ccc(Br)cc3)no2)c(OC)c1	24	x	-8	u	16
O=C(NC1CCCC1)c1cc2cc(Br)ccc2o1	60*	u	69*	u	39
COc1ccccc1-c1nn2c(-c3ccco3)nnc2s1	62*	1	65*	134*	44
CNC(=O)c1ccc(-c2nc(-c3ccccc3)cs2)cc1	26	10	52*	74	17
CO[C@@H]1CN(C)C(=O)c2ccc(NC(C)=O)cc2OC[C@H](C)N(Cc2ccc(F)cc2)C[C@H]1C	x	x	2	x	x
CC1SCC(=NOCc2ccccc2)CS1 (stereo unspecified)	34	48*	x	x	14
O=C(CCCc1ccccc1)c1ccc2c(c1)OCCO2	-91	-12	-84	-78	-89*
O=C(C[C@@H]1C=C[C@H](NS(=O)(=O)c2ccc(F)cc2)[C@@H](CO)O1)N1CCN(c2ccccc2)CC1	x	x	2	x	x
SMILES	HSF-1 act	Wnt act	esBAF inh	MITF act	HSF1 inhib
COc1ccc(N2CCN(S(=O)(=O)c3cc4c(cc3C)N(C(C)=O)CCO4)CC2)cc1	-67	0	-2	x	-58*
CO[C@H](CN(C)S(=O)(=O)c1ccccc1)[C@H](C)CN(Cc1ccccc1Cl)[C@@H](C)CO	x	x	4	x	x
CC(C)(C)C(=O)[C@H]1[C@H](c2ccccc2)[C@@]2(N=C(c3ccccc3)OC2=O)C2c3ccccc3C=NN21 (stereo partly specified)	20	12	47*	x	12
O=C(Nc1ccc2c(c1)[C@H]1C[C@@H](CC(=O)N3CCCCC3)O[C@H](CO)[C@H]1O2)C1CCC1	x	x	3	x	x
C=CCOc1ccc(/C=N/Nc2ccccn2)cc1OC	66*	-1	64*	u	29
C(=C\c1ccco1)/C1=NN(c2ccccc2)C(c2ccco2)C1 (stereo unspecified)	78*	x	x	19	53
Nc1nnc(SCc2ccc(Cl)cc2)s1	27	3	20	19	11
O=C(CCn1c(=S)oc2ccccc21)N1CCCCC1	54*	-3	x	-3	4
COc1ccccc1C1CCN(C(=O)c2ccccc2)CC1	0	-2	7	4	2
CCCn1cc(NC(=O)c2cc(-c3ccccc3)on2)cn1	-2	x	53*	13	-9
C[C@@H]1CN([C@H](C)CO)C(=O)c2cc(NS(=O)(=O)c3cccs3)ccc2O[C@H]1CN(C)Cc1ccc(Cl)c(Cl)c1	x	x	-4	x	x
C[C@H]1CN([C@@H](C)CO)C(=O)c2cc(C#CC3CC3)cnc2O[C@H]1CN(C)C(=O)c1ccc(F)cc1	x	x	-5	x	x
CC(=O)Cc1nsc(NC(=O)c2ccc(-c3ccccc3Cl)o2)n1	32	-2	x	11	3
CCCc1ccc(C(O)c2ncc(-c3cccc(F)c3)[nH]2)cc1 (stereo unspecified)	x	9	15	x	x
Cc1ccc(C(=O)CNc2ccc(Cl)cc2)cc1	36	8	9	52	30
CC(C)NC(=O)N(C)C[C@@H]1OCCCC[C@@H](C)Oc2ccc(NS(=O)(=O)c3cn(C)cn3)cc2C(=O)N([C@H](C)CO)C[C@H]1C	x	x	-4	x	x
Cc1cc(C)c(C#N)c(SCC(=O)Nc2cc(C)on2)n1	x	2	82*	u	x
CC1(C)CC(=O)C(C=Nc2ccc3cn[nH]c3c2)=C(O)C1	54*	-15	2	-37	32
O=C(NC1CCCCCCC1)c1cccc(Cl)c1	8	20	60*	64	13
CN1C/C(=C/c2ccsc2)C(=O)/C(=C/c2ccsc2)C1	5	7	6	-85	-3
COc1cc(/C=N/NC(=O)c2ccc(Cl)cc2)ccc1OCC(=O)N1CC(C)OC(C)C1 (stereo unspecified)	56*	0	6	-6	13
C[C@@H]1CCCCO[C@H](CN(C)S(C)(=O)=O)[C@H](C)CN([C@@H](C)CO)C(=O)c2cc(NC(=O)c3ccncc3)ccc2O1	x	x	-6	x	x
CN(C)c1ccc(/C=N\NC(=O)c2cccc3cc[nH]c23)cc1	-24	10	54*	x	-18
Fc1ccc(COc2ccc(-c3nnco3)cc2)c(Cl)c1	41	11	33	30	29
CNC[C@@H]1Oc2ccc(NC(=O)NC3CCCCC3)cc2C(=O)N([C@H](C)CO)C[C@H]1C	x	x	3	x	x
COc1cccc(NC(=O)NC2CCCCCCC2)c1	15	13	39	89*	12
CC(CNC(=O)c1ccccc1Cl)c1ccccc1 (stereo unspecified)	-5	7	48*	66	-3
Cc1ccc(C(=O)NNC(=O)c2ccco2)cc1	25	21	51*	49	15
CS(=O)(=O)N(CC1CCC1)C[C@@H]1N[C@@H](CO)[C@@H]1c1ccccc1	x	x	11	x	x

High-throughput results deposited in PubChem by Broad Institute.
